Laboratory results: publication PMC5540273 (PLoS ONE, 2017)

test system: TSSK3; conditions: concentration: 1 μM, replicates: in singlicate; n = 1
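Also: KINOMEscan kinase panel screen.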

SMILES	%Inh [%]
CCn1cnc2c(N)ncnc21 [GW345098]	6
Cl.Nc1ncnc2occ(-c3ccc(NC(=O)Nc4cc(C(F)(F)F)ccc4F)cc3)c12 [SB-707548]	11
CC(=O)Nc1ccc(COc2ccc(Nc3ccnc4cc(-c5ccccn5)ccc34)cc2)cc1.Cl [GW440148]	12
Cc1nnc(-c2ccc3occ(-c4ccc(C(C)O)cc4)c3c2)o1 (stereo not shown)	1
Cc1nnc(-c2ccc3ncc(-c4ccc(S(C)=O)cc4)n3c2)o1 (stereo not shown)	0
c1ccc(-c2n[nH]cc2-c2ccnc3ccccc23)nc1 [GW271431]	22
CCCCCc1nc2c(N)ncnc2n1CCCCC [SKF-97255]	0
CN1c2ccc(CNc3ccc(F)cc3)cc2-c2c(cnn2C)S1(=O)=O	0
NCC(NC(=O)c1cc(-c2cn[nH]c2)c(-c2ccnc3[nH]ccc23)s1)c1ccccc1.O=C(O)C(F)(F)F.O=C(O)C(F)(F)F (stereo not shown) [GSK1325775]	23
O=C(Nc1n[nH]c2cc(-c3cccc(F)c3)ccc12)C1CC1 [SB-735464]	9
COc1ccc(COc2cc(-n3cnc4ccccc43)sc2C(N)=O)cc1 [GSK1024304]	17
CN(C(=O)c1ccc(-c2cc(-c3c[nH]nc3-c3ccccn3)ccn2)cc1)C1CCOCC1 [GW810083]	33
O=c1cc(N2CCOCC2)nc2n(Cc3cccc(Cl)c3Cl)c(C3CC3)nn12 [GSK2358994]	0
COc1cc2ncn(-c3cc(OCc4sccc4Cl)c(C(N)=O)s3)c2cc1OC [GSK448459]	10
CCc1ccnc(/C=C/c2n[nH]c3cc(Sc4ccccc4C(=O)NC)ccc23)c1	0
CSc1ccc(-c2cc3ncnc(SCC(=O)O)c3s2)cc1	0
COc1ccc(Nc2nccc(N3CCC(NC(=O)Nc4cc(C)ccc4C)C3)n2)cc1 (stereo not shown) [GSK1379741]	9
Cc1c(Cn2c(C)nn3c(=O)cc(N4CCOC(C)C4)nc23)cccc1C(F)(F)F (stereo not shown) [GSK2344444]	0
O=C1NC(=O)C(N2CCc3ccccc32)=C1c1cccc(Cl)c1 [SB-408010]	0
Cn1ccc2ncnc(Oc3ccc(NC(=O)Nc4ccncc4)c(Cl)c3)c21	0
O=C(NOCC1CC1)c1ccc(F)c(F)c1Nc1ccc(I)cc1Cl	0
Cc1ccc(NC(=O)c2ccnc(N3CCN(C)CC3)c2)cc1-c1ccc(C(=O)NCC2CC2)cc1 [GW775604]	0

test system: TTK; conditions: concentration: 1 μM, replicates: in singlicate; n = 1

SMILES	%Inh [%]
CC(C)(C)n1cnc2c(N)ncnc21 [SKF-97359]	0
Cc1cccc(Cn2ccn3c(=O)cc(N4CCOCC4)nc23)c1 [GSK2297542]	62
c1ccc(-c2cc(-c3c[nH]nc3-c3ccccn3)ccn2)cc1 [GW576604]	0
O=C(Nc1cccc(-c2nn3ncccc3c2-c2ccnc(Nc3cccc(C(F)(F)F)c3)n2)c1)c1c(F)cccc1F [GSK299495]	6
COc1cc2c(cc1OC[C@@H](O)CO)ncc1c3ccc(C#N)cc3[nH]c21	0
N#Cc1ccc(-c2cc(-c3c[nH]nc3-c3ccccn3)ccn2)cc1 [GW693028]	3
Fc1ccc(-c2ncn(CCCN3CCOCC3)c2-c2ccccn2)cc1 [SB-211742]	0
COc1ccc(Nc2nccc(N3CCC(NC(=O)Nc4cccc(C(C)=O)c4)C3)n2)cc1 (stereo not shown) [GSK1379731]	15
Cn1cc(-c2ccc3c(c2)CCN3C(=O)Cc2ccccc2Cl)c2c(N)ncnc21 [GSK2608885]	17
CNc1ncnc2[nH]ncc12 [SKF-18355]	0
Cc1cccc(-c2nc(Nc3ccc4ncsc4c3)c3ccccc3n2)n1 [GW867588]	55
[2H]C([2H])(c1cccc(C(F)(F)F)c1C)n1ccn2c(=O)nc(N3CCOCC3)cc12 [GSK2336394]	0
Cc1c2ccc(N(C)c3ccnc(Nc4cccc(S(N)(=O)=O)c4)n3)cc2nn1Cc1ccccc1.Cl.Cl [GW787226]	35
O=C(c1ccc(-c2cc(-c3c[nH]nc3-c3ccccn3)ccn2)cc1)N1CCOCC1 [GW812171]	0
CCn1cnc2c(N)ncnc21 [GW345098]	0
Cl.Nc1ncnc2occ(-c3ccc(NC(=O)Nc4cc(C(F)(F)F)ccc4F)cc3)c12 [SB-707548]	35
CC(=O)Nc1ccc(COc2ccc(Nc3ccnc4cc(-c5ccccn5)ccc34)cc2)cc1.Cl [GW440148]	0
Cc1nnc(-c2ccc3occ(-c4ccc(C(C)O)cc4)c3c2)o1 (stereo not shown)	8

SMILES	%Inh [%]
Cc1nnc(-c2ccc3ncc(-c4ccc(S(C)=O)cc4)n3c2)o1 (stereo not shown)	0
c1ccc(-c2n[nH]cc2-c2ccnc3ccccc23)nc1 [GW271431]	4
CCCCCc1nc2c(N)ncnc2n1CCCCC [SKF-97255]	0
CN1c2ccc(CNc3ccc(F)cc3)cc2-c2c(cnn2C)S1(=O)=O	0
NCC(NC(=O)c1cc(-c2cn[nH]c2)c(-c2ccnc3[nH]ccc23)s1)c1ccccc1.O=C(O)C(F)(F)F.O=C(O)C(F)(F)F (stereo not shown) [GSK1325775]	14
O=C(Nc1n[nH]c2cc(-c3cccc(F)c3)ccc12)C1CC1 [SB-735464]	21
COc1ccc(COc2cc(-n3cnc4ccccc43)sc2C(N)=O)cc1 [GSK1024304]	6
CN(C(=O)c1ccc(-c2cc(-c3c[nH]nc3-c3ccccn3)ccn2)cc1)C1CCOCC1 [GW810083]	0
O=c1cc(N2CCOCC2)nc2n(Cc3cccc(Cl)c3Cl)c(C3CC3)nn12 [GSK2358994]	0
COc1cc2ncn(-c3cc(OCc4sccc4Cl)c(C(N)=O)s3)c2cc1OC [GSK448459]	5
CCc1ccnc(/C=C/c2n[nH]c3cc(Sc4ccccc4C(=O)NC)ccc23)c1	0
CSc1ccc(-c2cc3ncnc(SCC(=O)O)c3s2)cc1	0
COc1ccc(Nc2nccc(N3CCC(NC(=O)Nc4cc(C)ccc4C)C3)n2)cc1 (stereo not shown) [GSK1379741]	0
Cc1c(Cn2c(C)nn3c(=O)cc(N4CCOC(C)C4)nc23)cccc1C(F)(F)F (stereo not shown) [GSK2344444]	6
O=C1NC(=O)C(N2CCc3ccccc32)=C1c1cccc(Cl)c1 [SB-408010]	39
Cn1ccc2ncnc(Oc3ccc(NC(=O)Nc4ccncc4)c(Cl)c3)c21	0
O=C(NOCC1CC1)c1ccc(F)c(F)c1Nc1ccc(I)cc1Cl	0
Cc1ccc(NC(=O)c2ccnc(N3CCN(C)CC3)c2)cc1-c1ccc(C(=O)NCC2CC2)cc1 [GW775604]	0
